CCT chaperon mod – High-Throughput Screening for Modulators of Cytosolic Chaperonin Activity | purified chaperonin ATPase assay, HTRF ADP detection, 30 min | activity change, % (no concentration beside the values), hits read low | actives 0.3% (n = 360,000) | AID 651819, 2012; in the data active = activity change below about -30%; also: % is scaled to controls: 0 for no effect and ±100 for the full control effect
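ATPase activity: ADP formed was measured by HTRF Transcreener (665/615 nm ratio) after 30 min at 37 deg C with 10 uM ATP. Compounds screened at one 76 uM concentration against 40 or 20 nM TRiC in Tris pH 7.4/KCl/MgCl2/DTT buffer.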
Rango dissoc inh – qHTS Assay for Inhibitors of RanGTP induced Rango (Ran-regulated importin-beta cargo) - Importin beta complex dissociation; Snurportin-1 (Homo sapiens) + GTP-binding nuclear protein Ran (Homo sapiens) + Importin …; Biochemical FRET Rango-importin beta, RanGTP-induced dissociation; Potency, µM (top dose mostly 46.1 µM), for the others: at the highest dose activity change, negative = inhibition; actives 0.071% (n = 340,000); AID 540253, 2011; also: potency is read from the fitted curve at half-maximal effect; % of control where 0% means no effect; nearly all actives have a fitted effect of over 45% in size
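Rango/importin beta premix (0.1/0.25 uM final), PBS + 1 mM DTT + 0.02% Tween-20 + 0.1% BSA; cpd 5 min RT; FRET pre-read; + RanGTP-RCC1 (0.6 uM Ran, 2 mM GTP, 0.2 uM RCC1); 45 min RT; FRET post-read, ex 430, em 486/530 nm.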
MmCpn inh – Inhibitors of TCP-1 ring complex (TRiC) of Methanococcus maripaludis (MmCpn): qHTS. purified Mm-Cpn ATPase, ADP Transcreener TR-FRET. Chaperonin Mm-Cpn (Methanococcus maripaludis). AID 504842, 2011. Potency, µM (series often up to 76.9 µM), for the others: at the top dose activity, negative = inhibition, usual class: inhibitors. actives 0.031% (n = 330,000); active = well fitted inhibition curve with a large enough effect; inconclusive = small, poorly fitted or top-dose-only effect; also: potency is read from the fitted curve at half-maximal effect; % is scaled to controls: 0 for no effect and ±100 for the full control effect; nearly all actives have a fitted effect of over 80% in size
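Inhibition of chaperonin ATP hydrolysis is measured as reduced ADP production, detected by competitive TR-FRET in which signal falls with ADP. Final enzyme 25 nM and ATP 10 uM, reacted 30 min at 37°C.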
Rango-impB inh – qHTS Assay for Inhibitors of Rango (Ran-regulated importin-beta cargo) - Importin beta complex formation; Importin subunit beta-1 (Homo sapiens), Q14974; Rango CFP/YFP FRET sensor + importin beta, 45 min; Potency, µM (top dose mostly 92.2 µM), inactives show at the highest dose inhibition of complex formation; actives 0.031% (n = 340,000); AID 540263, 2011;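 also: potency is read from the fitted curve at half-maximal effect; 0% = DMSO wells and 100% = buffer wells lacking importin beta; nearly all actives have a fitted effect of over 15% in size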
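Inhibition scored from the CFP 486 nm/YFP 530 nm FRET ratio 45 min after adding 0.125 microM importin beta to 50 nM Rango biosensor preincubated 5 min with compound (room temperature, PBS with DTT, Tween-20, BSA). No-importin wells as positive control.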
* = called active by the depositor; ? = inconclusive; . = no result given; [ ] = dose if it differs, or a comment. The list is not random: actives were taken first. Their share in the collection is about 0.39%. Unless noted, calls follow the shape of the full dose curve.

SMILES	CCT chaperon mod	Rango dissoc inh	MmCpn inh	Rango-impB inh
Cc1cc(C(=O)Nc2cccc3c2O[C@@H](CN(C)S(C)(=O)=O)[C@H](C)CN([C@@H](C)CO)C3=O)n(C)n1	-32*	15%	-1%	-3%
Cc1ccc(S(=O)(=O)NCCC(=O)Oc2ccc3ccc(=O)oc3c2)cc1	-1	12µM*	-7%	?
Cc1ccn2c(Nc3ccccc3)c(-c3ccccn3)nc2c1	-37*	-8%	1%	6%
O=C(CN1CCCC1)Nc1ccccc1Sc1ccc(Cl)cc1	-35*	-9%	-6%	5%
CCOC(=O)CSc1nc2cc3c(cc2cc1C#N)OCCO3	-39*	-24%	-28%	?
O=S(=O)(Nc1ccccn1)c1ccc(-n2cccn2)cc1	-82*	-12%	1%	0%
CCOc1ccc2ccccc2c1/C=N/NC(=O)CNC(=O)c1ccccc1F	1	-9%	-1%	3%
Cc1cccc(C(O)C(O)c2cccc(C)n2)n1 (stereo unspecified)	-85*	10%	.	0%
O=C(O)c1cc2c([nH]c1=O)CCCC2	1	1%	2%	-2%
CCn1cc(/C=C(\NC(=O)c2ccc(OC)c(OC)c2)C(=O)NCCCN2CCOCC2)c2ccccc21	-81*	-6%	-1%	0%
CC(=O)N1c2ccccc2C2CCCC[C@H]21 (stereo partly specified)	-1	2%	-1%	-1%
COc1cccc(C(=O)Oc2c(Br)cc(Br)cc2/C=N/NC(=O)c2cc(C)[nH]n2)c1	-3	18µM*	-3%	?
N#Cc1c2n(c3c(=O)n(Cc4ccccc4Cl)cnc13)CCCCC2	-32*	-17%	-3%	0%
Cc1nc2ccccc2nc1-c1ccc([N+](=O)[O-])cc1	1	22%	.	2%
COC(CNC(=O)C1CCN(S(=O)(=O)c2cccc3nsnc23)CC1)OC	-75*	23%	-18%	0%
CN(C1CCCCC1)S(=O)(=O)c1ccc2c(c1)c(=O)c(C(=O)O)cn2C	0	.	.	.
CNc1ccc(Cl)cc1S(=O)(=O)c1ccccc1[N+](=O)[O-]	2	.	.	.
CC(C)C[C@@H]1O[C@H](C(C)C)Cc2[nH][nH]c(=O)c21	1	.	.	.
CCCCC1CCc2[nH]nc(C(=O)O)c2C1 (stereo unspecified)	-3	-13%	1%	0%
COc1ccc(C2CC(c3cccs3)=NN2C(=O)CSc2nc(=O)n3ccc(C)cc3n2)cc1 (stereo unspecified)	-46*	0%	?	3%
C[C@H](CO)N1C[C@H](C)[C@@H](CN(C)C(=O)Nc2ccc(F)cc2)Oc2ncc(-c3ccc(F)cc3)cc2C1=O	-3	.	.	.
COc1cccc(CN2CC(C(=O)N(C)Cc3nc(C)cs3)CCC2=O)c1 (stereo unspecified)	-31*	0%	1%	-4%
O=C(CSc1nnc(CNC(=O)c2cccs2)o1)Nc1ccc(F)cc1F	-1	2%	-1%	-4%
CC1(C)C2CCC1(C)C(OC(=O)c1ccccc1C(=O)O)C2 (stereo unspecified)	0	0%	-2%	2%
CCc1nnc(NC(=O)c2oc3ccc(Br)cc3c2C)s1	-34*	4%	-1%	-1%
SMILES	CCT chaperon mod	Rango dissoc inh	MmCpn inh	Rango-impB inh
CN1Cc2c(N3CCOCC3)nc(SCc3ccccc3)c(C#N)c2CC1(C)C	-3	8.2µM*	-4%	?
O=C(O)CCC(=O)Nc1ccc(NC(=O)c2ccc(Cl)cc2Cl)c(Cl)c1	-135*	-7%	-11%	11%
COc1ccc(Cl)cc1S(=O)(=O)NC(C)C(=O)NCc1ccccn1 (stereo unspecified)	-1	7%	1%	0%
Cc1nc(NC(=S)NC(=O)c2ccccc2)sc1C	-33*	-3%	0%	0%
C(=N\n1cnnc1)/c1cccc(OCCOc2ccccc2)c1	-84*	6%	0%	2%
O=C(CN1C(=O)C2C3C=CC(C3)C2C1=O)NCCc1ccccc1 (stereo unspecified)	-51*	10%	?	0%
COCCN(C(=O)COC(=O)C1CC1C)c1c(N)n(Cc2ccccc2)c(=O)[nH]c1=O (stereo unspecified)	-1	-1%	2%	4%
CCOC(=O)COn1c(=O)c(-c2ccco2)[n+]([O-])c2ccccc21	0	18µM*	-3%	?
O=C1C=C(Nc2cccc(O)c2)CC(c2ccco2)C1 (stereo unspecified)	0	12µM*	0%	?
c1ccc(CC2CCN(c3nc4ccccc4n4nnnc34)CC2)cc1	-32*	-6%	0%	-1%
Cc1cc(-c2ccc(C)c(S(=O)(=O)N3CC(=O)Nc4ccccc43)c2)on1	-35*	?	0%	?
CN(C)CCNc1ncnc2c1ncn2[C@H]1CN(Cc2ccc(-c3ccccc3)cc2)C[C@@H](CO)O1	2	.	.	.
Cc1cccc(-c2ccc3ncnc(N(C)Cc4ccco4)c3c2)c1	.	.	1%	.
Cc1ccc2cc(C3CC(c4ccco4)=NN3C(=O)CCCC(=O)O)c(Cl)nc2c1 (stereo unspecified)	0	8%	0%	-1%
CCc1ccc(N2CC(C(=O)Nc3cccc(S(=O)(=O)N4CCCC4)c3)CC2=O)cc1 (stereo unspecified)	1	1%	2%	4%
Cc1ccc(/C=C2\Sc3ccccc3C2=O)s1	-1	2.9µM*	0%	?
O=C(CCCc1ccccc1)NCCCN1CCOCC1	-2	6%	3%	-1%
COc1ccc([C@H]2CC(=O)C[C@@H](CCn3cc(-c4ccccn4)nn3)O2)cc1	2	.	.	.
COc1ccc(C(=O)NCCN2CCCC2)cc1[N+](=O)[O-]	2	1%	0%	-1%
COc1cccc(CNC(=O)CN2c3cccc4cccc(c34)S2(=O)=O)c1	0	-5%	-2%	-1%
CCN(CC)C(=O)CSc1nc2cc3c(cc2c(=O)n1Cc1ccco1)OCO3	-34*	-3%	1%	?
Cc1cc(C(=O)N/N=C/c2cccc(OC(=O)c3cccc(Br)c3)c2)n[nH]1	-1	20%	2%	4%
CCn1cc(/C=C(\NC(=O)c2ccc(C)cc2)C(=O)NCCCN2CCOCC2)c2ccccc21	0	-3%	-1%	-3%
N#Cc1cccc(C(=O)Nc2ccc(S(=O)(=O)Nc3nccs3)cc2)c1	-2	9.2µM*	-1%	?
Cc1cc(Cl)ccc1NC(=O)CCC(=O)O	-2	-3%	3%	-2%
Cc1ccccc1Nc1c(-c2ccncc2)nc2ccc(Br)cn12	-1	8%	-1%	1%
CN1CCN(c2ccccc2NC(=O)COc2ccc(Cl)cc2)CC1	-3	3%	2%	0%
O=C(NNc1ccc(Cl)cc1)C1CCC1	-36*	-7%	-2%	8%
